Experimental data: ChEMBL document CHEMBL3988442, “University of Dundee, Small-Polar-MMV Screening Library” (2021)
About 13,000 (27%) of roughly 48,000 compounds showed an effect of 50% or more. The list shows a part of the results.

System: Wolbachia pipientis
Experiment: Anti-Wolbachia Cell-Based Screen
Assay type: functional
Design: scale not given: in the data most compounds retested in dose-response had high values
Conditions: 5 µM

Structure (SMILES)	Percent Effect [%]
COC(=O)C1CCCCN1Cc1cccc(C(=O)NCc2ccco2)c1 (centres undefined)	0.7191
CCCN(C(=O)c1cc2c([nH]c1=O)CCCC2=O)C1CCCCC1	-3.902
CC(C)(C)c1noc(OCC(=O)NCC(F)(F)F)n1	4.463
CCNc1ncc(C(=O)N(C)Cc2nc3ccccc3n2C)cn1	-2.006
CNC(=O)CC1CCN(C(=O)NCc2coc3ccccc23)CC1	-8.978
CCCN1C(=O)c2ccccc2C1OC (centres undefined)	104.1
COc1ccccc1N1CC(NC(=O)Cn2cc(C(C)C)nn2)CC1=O (centres undefined)	82.88
COCCN(C)C(=O)c1ccc(OC)cc1O	-1.632
Cc1cc(N(C)C)nc(C2COCCN2Cc2cc(C)on2)n1 (centres undefined)	106.1
CC(C)NC(=O)CNC(=O)c1csc(Cc2ccccc2F)n1	109.5
CCc1ccccc1NC(=O)c1cccc(N(C)S(C)(=O)=O)c1C	92
Cc1nn(CC(C)C)c(N(C)C)c1CNCc1cccnc1N(C)C	-5.662
O=C(NCC1CC1)C1CN(C(=O)c2cccc(Cl)c2)CC12CCOCC2 (centres undefined)	-0.2514
O=C(COCC1CC1)Nc1ccn(Cc2cccc3cccnc23)n1	-5.086
CCn1ncc2c1C(COC)CN(Cc1ccc(F)cc1)C2.O=C(O)C(F)(F)F.O=C(O)C(F)(F)F (centres undefined)	110
COc1ccccc1C1CCN(C(=O)CN2C(=O)OC(C)(C)C2=O)CC1	112.8
Cc1nc(-c2ccncc2)nc(N(C)CCc2ccncc2)c1C	0.9394
O=C(c1coc2ccccc12)N1CCS(=O)(=O)CC1	0.973
COc1c(C(=O)N2CCC(COCc3ccccc3)C2)c(C)nn1C (centres undefined)	-0.4444
Cc1nccc([C@H]2C[C@@H]3CCN(S(=O)(=O)C4CC4)C[C@H]3O2)n1	101.1
Cc1cnn(Cc2ccc(NC(=O)N[C@@H]3C=C[C@H](CO)C3)cc2)c1	-14.53
COCCn1nc(C(=O)N2CCOCC2C)ccc1=O (centres undefined)	3.322
CC(C)N1CCCC(C(=O)NCc2noc(Cc3ccccc3)n2)C1 (centres undefined)	-0.7063
Cc1nn(CC(=O)N2CCN(Cc3cnn(C)c3C)CC2)cc1Cl	97.92
CN(C)C(=O)[C@H]1CO[C@H]2CCN(c3ncc(F)cn3)C[C@H]2C1.O=C(O)C(F)(F)F	120.2
Cc1cnccc1N1CCCN(C(=O)CCCn2ccnc2C)CC1	-4.474
CCc1c(C(=O)N2CCC3(CCCN(CCO)C3=O)C2)csc1C (centres undefined)	7.73

Structure (SMILES)	Percent Effect [%]
CC(O)CN1CCN(C(=O)c2ccn(-c3cccc(Cl)c3)n2)CC1 (centres undefined)	1.72
COc1cccc2c1OCC(C(=O)N1CCC(NS(C)(=O)=O)CC1)C2 (centres undefined)	16.61
CC(=O)NC1CCCN(C(=O)CCc2cccnc2)C1 (centres undefined)	16.44
Cc1ccccc1CC1(CO)CCCN(c2ncnc3sccc23)C1 (centres undefined)	23.07
O=C(NCC1CC1)C12CC(CN1Cc1nccs1)C2	-8.528
CCN(CC)CCNc1c(-c2ccccc2)c(=O)c1=O	104.3
CC(Cn1cccn1)NC(=O)N1CCC(NS(C)(=O)=O)CC1 (centres undefined)	10.97
CCc1nccc(CN2CCC(CNC(=O)Nc3ccccc3)C2)n1 (centres undefined)	-10.66
COC(=O)c1ccc(CNC(C)c2ccc(S(C)(=O)=O)cc2)cc1 (centres undefined)	-2.189
Cc1cccc(N(C)Cc2nc3c(cnn3C)c(=O)[nH]2)c1C	-8.766
CCOCCC(=O)NC1(c2cccc(Br)c2)CC1	2.519
Cn1ncc(C2CC(=O)NCc3nc4sccn4c32)c1C1CC1 (centres undefined)	-19.57
Cc1cc(N2CCSCC2)ccc1NC(=O)N(CCO)C1CC1	-6.894
COc1ccc(CN2CCO[C@H]3CN(C(=O)C4CC4)CC[C@H]3C2=O)cc1	-3.017
CC(C)CC1(C(=O)NCc2nncn2C2CC2)CCC1	-7.53
CC(=O)Nc1ccc(CN2CCOC2=O)cc1	-1.092
CO[C@H]1CN(C(=O)c2cn3cc(C)ccc3n2)CC[C@@]12CCCO2	93.74
Cn1ccc(C(=O)N2C[C@@H]3OCCN(c4ncccn4)[C@@H]3C2)n1.O=C(O)C(F)(F)F	98.93
O=C(CN1CCOC(c2ccc(Cl)s2)C1)NCc1ccco1 (centres undefined)	16.69
Cc1cc(CN2CCc3nn(C(C)C)c(=O)cc3C2)no1	-4.35
CCOCC(=O)N1CCC(c2nccn2Cc2cscn2)CC1	-5.535
COc1ccc(CC(=O)N2CCC(c3nnc4n3CCC4)CC2)cc1F	-6.133
COc1ccccc1OCc1cc(C(=O)N2CCN[C@H](C)C2)n[nH]1	8.163
CCNc1ncc(C(=O)N2CCOC(CCCc3ccccc3)C2)cn1 (centres undefined)	15.39
Cc1nc(C)c(C(=O)NCc2nc3cccc(C)c3n2C)o1	31.6
O=C(c1cccc(-c2ncc[nH]2)c1)N1CC[C@H](CO)[C@@H](O)C1	-2.343
COCCN(C(=O)c1c[nH]c2ncccc12)C1CCCC1	6.84
